Source: PubChem BioAssay AID720 (The Scripps Research Institute Molecular Screening Center, 2007)
Among all 97,000 compounds or so, about 140 (0.14%) were called active. This is one part of a sample in which actives are shown more often than they occur.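 How the source made its calls: active means inhibition above the screen-wide mean inhibition plus 3 SD (cut at about 15% in these data); inactive means the rest.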

Biological target: Ephrin type-B receptor 4 (Homo sapiens) (UniProt P54760)
Test: EphB4-ephrin-B2 interaction antagonists, primary screen, biochemical, TNYL-RAW peptide probe, fluorescence polarization (AID 720);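 further: 0% = DMSO wells and 100% = excess unlabeled TNYL-RAW peptide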
Settings: EphB4 LBD / TNYL-RAW-Alexa532 peptide, at 7 µM, active compounds read high

Sequence of Ephrin type-B receptor 4 (Homo sapiens) (P54760 whole entry, looked up): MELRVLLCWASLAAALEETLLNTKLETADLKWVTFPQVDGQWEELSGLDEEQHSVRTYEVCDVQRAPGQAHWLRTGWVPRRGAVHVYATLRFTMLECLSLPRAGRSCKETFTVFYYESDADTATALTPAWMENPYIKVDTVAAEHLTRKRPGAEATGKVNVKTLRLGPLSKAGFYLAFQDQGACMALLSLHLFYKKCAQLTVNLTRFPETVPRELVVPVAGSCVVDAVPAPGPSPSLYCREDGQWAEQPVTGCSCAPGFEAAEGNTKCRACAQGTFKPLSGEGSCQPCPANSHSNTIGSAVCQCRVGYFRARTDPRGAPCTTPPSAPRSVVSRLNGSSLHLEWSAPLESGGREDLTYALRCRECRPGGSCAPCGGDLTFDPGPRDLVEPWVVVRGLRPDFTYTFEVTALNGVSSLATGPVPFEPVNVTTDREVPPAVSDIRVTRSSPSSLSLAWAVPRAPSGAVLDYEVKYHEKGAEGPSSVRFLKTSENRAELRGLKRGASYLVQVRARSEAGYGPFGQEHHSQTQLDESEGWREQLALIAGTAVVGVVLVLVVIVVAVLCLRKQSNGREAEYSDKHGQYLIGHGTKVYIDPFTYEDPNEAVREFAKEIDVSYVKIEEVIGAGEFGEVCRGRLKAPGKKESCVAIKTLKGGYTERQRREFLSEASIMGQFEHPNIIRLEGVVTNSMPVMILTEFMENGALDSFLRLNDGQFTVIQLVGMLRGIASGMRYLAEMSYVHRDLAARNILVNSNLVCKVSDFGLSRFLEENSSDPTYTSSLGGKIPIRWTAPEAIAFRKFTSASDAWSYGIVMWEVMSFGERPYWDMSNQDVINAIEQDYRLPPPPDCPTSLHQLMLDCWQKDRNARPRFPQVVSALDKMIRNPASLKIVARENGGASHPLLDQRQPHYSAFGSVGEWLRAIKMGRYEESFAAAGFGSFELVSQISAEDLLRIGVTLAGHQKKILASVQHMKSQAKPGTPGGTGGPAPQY

SMILES	inhibition
CCc1cccc2c(C#N)cn(CC(=O)N3CCOCC3)c12	21.5% (active)
OC(Cn1c2ccccc2c2ccccc21)C[n+]1ccccc1 (stereo not given)	-2.91% (inactive)
CCC(=O)CC(c1ccc([N+](=O)[O-])cc1)c1c(O)c2ccccc2oc1=O (stereo not given)	0.56% (inactive)
CC(=O)Nc1ccccc1C(=O)OCC(=O)c1cccc2ccccc12	-0.92% (inactive)
CC(=O)c1ccc(OC(NC(=O)Cc2ccccc2)C(Cl)(Cl)Cl)cc1 (stereo not given)	0.16% (inactive)
